Source: the OligoGym collection

Each sequence was assayed against RIT1 (assay: pooled miR-30 sensor sort-seq; sequence = guide strand). Details: shRNA.
Also: reference of the scale not given here.

Sequence | sensor-assay potency score (higher = more potent)
TCGGACTCGATAAATAAGCTGT | -0.314
TAAACTCTGCCTGTCCAGCTGT | 0.108
TTGGTGACCTGTCTTAGCTGTT | -0.52
TACACCACCAGCACCCAGCATC | -0.912
TAGCTGTTTGAGGTCTGACTTG | -0.94
TTATAAGCATCTTCAATGGTGG | -0.101
TTGAGGTCTGACTTGTTTCCCA | -0.117
TTCTTTCCTACGTATCTCCCGT | -0.212

What follows are sequences tested against RNASE11 in the same assay as above. Details: shRNA.

Sequence | sensor-assay potency score (higher = more potent)
TAATGAGGTAACACTATGGTAT | -0.534
TTCTGTACAAACTTGCAGCTGG | 0.788
TCTTTAATTATCTTCATTGTGC | -0.382
TTTAACTAACAGGATCGGGTTC | -0.116
TTGGATTTTTCACTCCTCCAGT | -0.449
TTCTCTAATGAGGTAACACTAT | -1.05
TATTGCATCTCTTCGTCTGTAA | 0.018
TTGTGCTTTCTGATGCTTCTGC | 0.534
TTCGTCTGTAAATTCTTCTTTA | -0.406
TTTAGTAAGACCCTAGTCCTAA | -0.427
TGATGCTTCTGCAAGAACCAGG | -0.377
TTATCTTCATTGTGCTTTCTGA | -0.608

What follows are sequences tested against RNF113A in the same assay as above. Details: shRNA.

Sequence | sensor-assay potency score (higher = more potent)
TTTTCCGGTCGAACCACAGTGC | -0.536
TTAGCAATCAATTCTTTCGCTG | 0.0148
TAGATCTTGTCATCCTCCTTGC | 0.184
ATAGATCTTGTCATCCTCCTTG | 0.536
TAGCAATCAATTCTTTCGCTGG | 0.133
TAGTTTAGCAATCAATTCTTTC | -0.827
TTTACCACTGTCACGGGTCTTC | -0.541
TAGCTCGATGCTTCTCTAGTTT | -0.684
TTCGCTGCTCAAGTCGCCGTAA | -0.391
TACTGCTGCCGCTTTCTCCGGG | -0.242
TTTTCCTCTTCCTCTTCGCTGC | -0.23
TTCGTCGCTACTGCTGCCGCTT | -0.608

These sequences were tested against RNF122 in the same assay as above. Details: shRNA.

Sequence | sensor-assay potency score (higher = more potent)
ATCCGTATCGCTCACTCTGTGC | -0.963
TTGCTGATAAAATAGCAGCAGA | -0.908
TTTCACCAGACACTTGCGGTGA | -0.949
TATATCCGTATCGCTCACTCTG | -0.842
TAGAATCCCAATGTTCTGCGTG | 0.594
ATAATTGTAACTTCTTGGCATC | -0.737
AAGTCTTCCAGACAGACTGCGC | -0.854
TTTGCTGATAAAATAGCAGCAG | -0.0269
